CBX7 inh = CBX7 inhibition, primary AlphaScreen; normalised signal (fraction of DMSO) (concentration not given with the values); actives 1.1% (n = 66,000); AlphaScreen His6-CBX7 / biotin-H3K27me3 peptide binding; stronger effect = lower value; O95931; in the data active = normalised signal below about 0.5
Target sequence (O95931 whole entry, looked up): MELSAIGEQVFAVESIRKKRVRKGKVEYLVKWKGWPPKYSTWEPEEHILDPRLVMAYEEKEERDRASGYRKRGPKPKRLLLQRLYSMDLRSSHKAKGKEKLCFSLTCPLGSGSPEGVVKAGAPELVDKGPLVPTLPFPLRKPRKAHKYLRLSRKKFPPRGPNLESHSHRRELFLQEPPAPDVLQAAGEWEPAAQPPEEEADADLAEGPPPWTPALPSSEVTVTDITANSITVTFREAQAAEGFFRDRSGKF
Numbers without * were called inactive. The full list was thinned out, with hits kept by preference.

SMILES	CBX7 inh
CCOc1ccccc1NC(=O)CCc1c(C)nc2ncnn2c1C	1.1
Cc1ccc(OCc2nc(C#N)c(N3CCN(Cc4ccccc4)CC3)o2)cc1	0.46*
CC1CCN(S(=O)(=O)c2ccc(NC(=O)c3ccc(C(C)(C)C)cc3)cc2)CC1	1.1
CCOC(=O)c1cnc2ccc(C)cc2c1Nc1ccc(N2CCCCC2)cc1	0.28*
O=C(CSc1nccn1-c1ccc(Cl)cc1)Nc1cccc(F)c1	0.7
Cc1cc(C)nc(NS(=O)(=O)c2ccc(Nc3nc(-c4ccncc4)cs3)cc2)n1	1.1
CN(C)c1ccc(C2NC(C(=O)O)Cc3c2[nH]c2ccccc32)cc1 (stereo not given)	0.25*
CC1CCCCC1NC(=O)C(C)C1Sc2ccccc2NC1=O (stereo not given)	1
c1cc(NCc2ccc3c(c2)OCO3)cc(-c2nc3ccccc3o2)c1	1.1
CC1CCN(S(=O)(=O)c2ccc(C(=O)Nc3nc(-c4ccccn4)cs3)cc2)CC1	0.96
C=CCN(CC=C)S(=O)(=O)c1ccc(C(=O)Nc2nnc(-c3cc(OC)cc(OC)c3)o2)cc1	0.94
CC(=O)Nc1ccc(S(=O)(=O)Nc2ccc(S(=O)(=O)Nc3nccc(C)n3)cc2)cc1	1
CCCCNC(=O)c1cc(=O)[nH]c2ccc(S(=O)(=O)N3CCCC(C)C3)cc12 (stereo not given)	0.94
Cn1c2c(c3cc(C4CCCCC4)ccc31)C(=O)CCC2	1.1
c1cnc2c(SCC3CCOCO3)cccc2c1 (stereo not given)	1.1
Cc1cc(N2CCCCC2)nc2ccc(NC(=O)CCC(=O)N3CCCC(C)C3)cc12 (stereo not given)	0.48*
CCOC(=O)N1CCC(Nc2c(NCCCc3ccccc3)c(=O)c2=O)CC1	1.1
CCCCc1ccc(NC(=O)C(=O)NCCCn2ccnc2)cc1	1.1
O=C(O)c1c[nH]c2ccc(S(=O)(=O)NCCCN3CCCC3=O)cc2c1=O	0.5*
CCN(CC)CCNC(=O)c1cccc(NC2=NC3CS(=O)(=O)CC3S2)c1 (stereo not given)	1
CCn1c2c(c3cc(OCc4ccccc4)ccc31)CCCCC2=O	1.1
CCc1nnc(NC(=O)c2ccc(S(=O)(=O)N3CCCc4ccccc43)cc2)o1	0.047*
CCN(CC)S(=O)(=O)c1ccc(C(=O)Nc2nnc(C(C)C)s2)cc1	1.1
COc1ccc(OCc2nc(C#N)c(N3CCCCCC3)o2)cc1	0.58
Cc1ccccc1Nc1c(-c2ccccc2)nc2cccc(C)n12	1
SMILES	CBX7 inh
CCCN(CCC)CCCNC(=O)C(=O)NCc1cccnc1	0.93
O=S(=O)(Nc1nc2ccccc2nc1N1CCc2ccccc2C1)c1ccc(Br)cc1	0.4*
CCc1ccccc1NS(=O)(=O)c1ccc2[nH]cc(C(=O)N3CCOCC3)c(=O)c2c1	1.2
O=S(=O)(c1ccc(F)cc1)N(CCCN1CCOCC1)Cc1cccs1	0.85
CCOC(=O)c1cnc2ccc(OCC)cc2c1Nc1ccc(CC)cc1	1.1
CCOC(=O)N1CCC(NC(=O)c2cc3c(s2)CSC3)CC1	1.1
CCOc1ccc(-n2ccnc2SCC(=O)Nc2ccc(C)c(Cl)c2)cc1	0.7
O=C1CC(NCCc2ccccn2)C(=O)N1c1ccc(Cl)cc1 (stereo not given)	0.17*
CCOc1ccccc1Nc1nc(-c2ccccn2)cs1	0.6
CN(C)S(=O)(=O)c1ccc(C(=O)Nc2nnc(-c3cccs3)o2)cc1	0.22*
COC(=O)c1cnn2c(C)c(Cc3cccc(Br)c3)c(C)nc12	1.1
COCc1nnc(NC(=O)c2ccc(S(=O)(=O)N3CCCC(C)C3)cc2)o1 (stereo not given)	0.79
O=C1C2C(c3ccccc3)C=CC(c3ccccc3)C2C(=O)N1c1ccc(F)cc1 (stereo not given)	0.92
COc1ccccc1-c1c(C)nn2c(NCc3ccc(C)cc3)cc(C)nc12	1
O=C(NCc1ccc2c(c1)OCO2)c1ccc2c(c1)NC(=O)c1ccccc1S2	1
N#Cc1nc(COc2ccccc2Cl)oc1N1CCCCC1	0.75
Cc1ccc(Nc2c(-c3ccc(Cl)cc3)nc3cc(C)ccn23)cc1	1
O=C(Cn1ncc2ccsc2c1=O)NCCC1=CCCCC1	1.1
COc1ccc(SCCc2ccc3cc(-c4ccccc4)cn3c2)cc1	0.85
Cc1oc(-c2ccc(Cl)cc2)nc1CSCC(=O)NC1CC1	1.1
Cc1ccccc1-c1nc(CS(=O)(=O)CC(=O)N2CCCCC2)c(C)o1	0.99
COc1cc(Nc2nc(-c3ccccc3)cs2)c(OC)cc1Cl	0.75
CCc1cccc(C)c1Nc1c(-c2ccc(F)cc2)nc2cnccn12	1.3
O=C(CSc1nccn1-c1ccc(F)cc1)Nc1cccc(Cl)c1	0.67
CC1CCCN(S(=O)(=O)c2ccc(C(=O)Nc3nnc(-c4cccs4)o3)cc2)C1 (stereo not given)	1
SMILES	CBX7 inh
CCc1ccc(-c2csc(Nc3ncccn3)n2)cc1	1.1
COc1ccc(-c2nnc(Nc3ccc(Cl)c(Cl)c3)c3ccccc23)cc1	1
Cc1ccc(-n2c3c(cc(C(=O)Nc4ccccc4F)c2=O)C(=O)CCC3)cc1	1
CCC1CCCCN1S(=O)(=O)c1ccc2c(c1)CCN2C(=O)C1CC1 (stereo not given)	1.1
COc1ccccc1C(CCNCc1ccc2c(c1)OCO2)c1ccc2c(c1)OCO2 (stereo not given)	0.79
Cc1nnc(Nc2ccc(S(=O)(=O)Nc3nccs3)cc2)c2ccccc12	0.49*
CCN(CC)c1ccc(Nc2nc(-c3c(C)nc4sccn34)cs2)cc1	0.1*
COc1ccccc1-c1nnc(NC(=O)c2ccc(S(=O)(=O)N(C)Cc3ccccc3)cc2)o1	0.00085*
COc1ccccc1Nc1cc(C)nc2c(OC)cccc12	0.77
COc1ccc(C2=C(Cl)C=C(c3ccccc3C)c3ccccc3O2)cc1OC	0.72
CCCCN(CC)S(=O)(=O)c1ccc(C(=O)Nc2nnc(C)o2)cc1	0.024*
Fc1ccccc1-c1nc(NCc2ccccc2Cl)c2ccccc2n1	1
Cc1oc(-c2cccc(F)c2)nc1CSCC(=O)NCc1ccccc1	0.94
O=C(CC(C(=O)N1CCc2ccccc21)n1ccnc1)NCCCN1CCOCC1 (stereo not given)	0.99
Cc1nc2c(-c3ccc(F)cc3)c(C)nn2c(C)c1CCC(=O)NCc1cccnc1	0.99
CCOC(=O)c1cnc2ccc(OCC)cc2c1N1CCCCCC1	1.1
COCCCNC(=O)C1CCCN(C(=O)c2cnn(-c3ccccc3)c2-n2cccc2)C1 (stereo not given)	1
Cc1sc2nc(Cc3ccccc3)nc(Nc3ccccc3F)c2c1C	1.1
C#CC(O)(c1ccc(OC)cc1)c1ccccc1F (stereo not given)	1
O=C(NCCCn1ccnc1)c1cc(-c2ccc(Cl)c(Cl)c2)on1	0.89
CCc1nn(CC(=O)Nc2nnc(N3CCCCCC3)s2)c2ccccc12	0.9
Cc1ccc(CNC(=O)c2cc(=O)n(Cc3ccc(C)cc3)c3ccccc23)cc1	0.96
CCCCN(CCCC)CCNC(=O)Cn1nc(-c2ccccc2)ccc1=O	0.98

Compound activity from PubChem.
